According to PubChem BioAssay AID1159580 (chemical genetic matrix, 2015):
The campaign covered roughly 5,500 compounds. About 2,000 (36%) were called active. Roughly 18% stayed inconclusive and do not appear here. Rule as the data show it: active = normalized growth mostly below about 0.91 (no sharp cut-off); inconclusive = no clear call, values can overlap the other calls; inactive = mostly above about 0.92. Some of the results follow.

Experiment: chemical genetic growth profiling, strain panel (AID 1159580);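 also: tested at 20 µM; growth read once vehicle control cultures reached saturation at 30 °C; 1 = growth at the plate median or of vehicle wells; lower values mean less growth of the strain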
Settings: S. cerevisiae deletion strains, growth OD

Measured: normalized growth

Cc1ccc(NC(=S)C(C#N)C(=O)N2CCOCC2)c(C)c1 (stereo unspecified)
inactive: locus YAR019C, strain CDC15, hits give low values 0.993 | locus YBL105C, strain PKC1, hits give low values 0.997 | locus YBR135W, strain CKS1, hits give low values 0.988 | locus YBR136W, strain MEC1, hits give low values 0.972 | locus YBR160W, strain CDC28, hits give low values 0.991 | locus YDL017W, strain CDC7, hits give low values 0.992 | locus YDL028C, strain MPS1, hits give low values 0.988 | locus YDL101C, strain DUN1, hits give low values 0.995 | locus YDL108W, strain KIN28, hits give low values 0.991 | locus YDL132W, strain cdc53, hits give low values 0.991 | locus YDL214C, strain PRR2, hits give low values 1.04 | locus YDR052C, strain DBF4, hits give low values 0.998 | locus YDR054C, strain cdc34, hits give low values 0.99 | locus YDR226W, strain ADK1, hits give low values 0.98 | locus YDR477W, strain SNF1, hits give low values 1.05 | locus YER123W, strain YCK3, hits give low values 1.05 | locus YER133W, strain GLC7, hits give low values 1.05 | locus YFL009W, strain cdc4, hits give low values 0.985 | locus YFL029C, strain CAK1, hits give low values 0.995 | locus YFR003C, strain YPI1, hits give low values 0.995 | locus YFR019W, strain FAB1, hits give low values 1.01 | locus YFR028C, strain CDC14, hits give low values 0.993 | locus YGR040W, strain KSS1, hits give low values 1.05 | locus YGR052W, strain FMP48, hits give low values 1.11 | locus YGR092W, strain DBF2, hits give low values 1.02 | locus YHR030C, strain SLT2, hits give low values 1.03 | locus YHR079C, strain IRE1, hits give low values 1.04 | locus YHR082C, strain KSP1, hits give low values 1.21 | locus YHR205W, strain SCH9, hits give low values 0.908 | locus YIL147C, strain SLN1, hits give low values 0.983 | locus YJL095W, strain BCK1, hits give low values 1.02 | locus YJL128C, strain PBS2, hits give low values 0.937 | locus YJL157C, strain FAR1, hits give low values 1.02 | locus YJR016C, strain ILV3, hits give low values 0.991 | locus YJR066W, strain TOR1 (second series), hits give low values 1.05 | locus YJR066W, strain TOR1, hits give low values 1.19 | locus YKL048C, strain ELM1, hits give low values 1.01 | locus YKL067W, strain YNK1, hits give low values 1.02 | locus YKL101W, strain HSL1, hits give low values 1.01 | locus YKL193C, strain SDS22, hits give low values 0.983 | locus YKL203C, strain TOR2, hits give low values 1.09 | locus YLR113W, strain HOG1, hits give low values 1.07 | locus YLR133W, strain CKI1, hits give low values 1.03 | locus YLR403W, strain SFP1, hits give low values 0.957 | locus YML070W, strain DAK1, hits give low values 1.05 | locus YMR001C, strain CDC5, hits give low values 0.994 | locus YMR205C, strain PFK2 (second series), hits give low values 1.03 | locus YMR277W, strain FCP1, hits give low values 0.989 | locus YNL006W, strain LST8, hits give low values 0.991 | locus YNL020C, strain ARK1, hits give low values 1.04 | locus YNL161W, strain CBK1, hits give low values 0.991 | locus YNL183C, strain NPR1, hits give low values 1.18 | locus YNL207W, strain RIO2, hits give low values 0.985 | locus YNL222W, strain SSU72, hits give low values 0.991 | locus YNL307C, strain MCK1 (second series), hits give low values 1.02 | locus YOL078W, strain AVO1, hits give low values 0.985 | locus YOL136C, strain PFK27, hits give low values 1.05 | locus YOR061W, strain CKA2, hits give low values 1.01 | locus YOR119C, strain RIO1, hits give low values 1.11 | locus YOR231W, strain MKK1, hits give low values 1.11 | locus YOR329C, strain SCD5, hits give low values 0.993 | locus YPL031C, strain PHO85, hits give low values 1.04 | locus YPL153C, strain RAD53, hits give low values 1.03 | locus YPL204W, strain HRR25, hits give low values 1.06 | locus YPL209C, strain IPL1, hits give low values 0.99 | locus YPL256C, strain CLN2, hits give low values 1.06 | locus YPR025C, strain CCL1, hits give low values 0.997 | locus YPR106W, strain ISR1, hits give low values 1.01 | locus YPR111W, strain DBF20, hits give low values 1 | strain NNK1, hits give low values 0.999 | strain TSCII, hits give low values 0.994
